Screens: PubChem BioAssay, National Center for Advancing Translational Sciences (NCATS)
GLS inh – qHTS for Inhibitors of Glutaminase (GLS) | Glutaminase kidney isoform, mitochondrial (Homo sapiens), O94925 | GLS enzymatic activity, qHTS titration | Potency, µM (series often up to 45.5 µM), inactives show at the highest dose activity change, negative = inhibition, hits mostly inhibitors | hit rate 0.21% among 410,000 | AID 624170, 2012; also: % is scaled to controls: 0 for no effect and ±100 for the full control effect
Target sequence (O94925 whole entry, looked up, canonical isoform): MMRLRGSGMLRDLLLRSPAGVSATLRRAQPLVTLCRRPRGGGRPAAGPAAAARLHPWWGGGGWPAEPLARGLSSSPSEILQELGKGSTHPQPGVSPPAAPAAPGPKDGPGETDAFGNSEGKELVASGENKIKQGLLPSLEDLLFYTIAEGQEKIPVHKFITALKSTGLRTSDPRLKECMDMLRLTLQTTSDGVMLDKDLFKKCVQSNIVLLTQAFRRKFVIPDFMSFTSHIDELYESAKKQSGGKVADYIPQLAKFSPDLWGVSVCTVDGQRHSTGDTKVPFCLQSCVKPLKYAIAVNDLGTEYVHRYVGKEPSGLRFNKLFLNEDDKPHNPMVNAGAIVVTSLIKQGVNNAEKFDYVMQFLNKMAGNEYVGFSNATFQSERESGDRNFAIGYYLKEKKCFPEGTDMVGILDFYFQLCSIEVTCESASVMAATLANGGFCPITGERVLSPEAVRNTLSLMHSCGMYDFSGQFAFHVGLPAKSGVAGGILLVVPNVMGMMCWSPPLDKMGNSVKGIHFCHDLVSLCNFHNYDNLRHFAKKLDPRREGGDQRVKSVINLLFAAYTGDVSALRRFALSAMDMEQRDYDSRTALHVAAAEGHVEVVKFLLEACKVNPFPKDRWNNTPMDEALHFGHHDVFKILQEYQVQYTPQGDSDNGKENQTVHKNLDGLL
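hKGA; 45 mM KH2PO4 pH 8.2 + 0.02% Tween-20; cpd via pin tool; 1 mM Gln soln; GluOx/HRP/Amplex Red; RT 30 min; fluor. t0 & final.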
G9a block – qHTS Assay for Inhibitors of Histone Lysine Methyltransferase G9a | Histone-lysine N-methyltransferase EHMT2 (Homo sapiens), Q96KQ7 | G9a H3K9 monomethylation, AlphaScreen, 2 h | Potency, µM (titrated, usually from 102 µM), for the others: at the highest dose activity, negative = inhibition, hits mostly inhibitors | hit rate 8.8% among 350,000; also: % is scaled to controls: 0 for no effect and ±100 for the full control effect; nearly all actives have a fitted effect of over 75% in size
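AlphaScreen detection with an anti-monomethyl H3K9 antibody quantified product after a 2 h room-temperature reaction containing 500 nM biotinylated H3K9 peptide, 20 µM SAM and 20 nM enzyme, which had been preincubated 15 min with compound.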
HP1b chromo inh – HTS for Inhibitors of HP1-beta Chromodomain Interactions with Methylated Histone Tails. Chromobox protein homolog 1 (Homo sapiens), P83916. AlphaScreen HP1-beta / biotin-H3K9me3 peptide binding. Potency, µM (highest dose often 114 µM), without a hit: at the top dose activity change, negative = inhibition, actives largely listed as inhibitors. hit rate 0.56% among 390,000. AID 540317, 2011; also: nearly all actives have a fitted effect of over 70% in size
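Compound inhibition of the preformed complex between 50 nM HP1-beta and 50 nM biotinylated H3K9me3 peptide was read by AlphaScreen. Buffer was PBS pH 7.4 with 0.01% Tween-20. Incubations ran 30 min at room temperature, with 10 ug/mL donor/acceptor beads.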
JMJD2A Tudor inh – qHTS Assay for Inhibitors of JMJD2A-Tudor Domain; Lysine-specific demethylase 4A (Homo sapiens), O75164; AlphaScreen JMJD2A-Tudor / H3K4me3 peptide binding; Potency, µM (titrated, usually from 114 µM), for the others: top-dose activity change, negative = inhibition, most hits filed as inhibitors; hit rate 4.4% among 390,000; AID 504339, 2011; also: % is scaled to controls: 0 for no effect and ±100 for the full control effect; nearly all actives have a fitted effect of over 50% in size
BAZ2B block – qHTS Assay for Inhibitors of BAZ2B; Bromodomain adjacent to zinc finger domain protein 2B (Homo sapiens), Q9UIF8; AlphaScreen BAZ2B-H3K14Ac peptide displacement; Potency, µM (series often up to 114 µM), for inactives: at the highest dose activity change, negative = inhibition, usual class: inhibitors; hit rate 4.4% among 360,000; also: % is scaled to controls: 0 for no effect and ±100 for the full control effect; nearly all actives have a fitted effect of over 60% in size
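Protein-peptide AlphaScreen: BAZ2B 50 nM, b-H3K14Ac 50 nM, 1x PBS pH 7.4 + 0.01% Tween-20. Preincubation 30 min RT; cpd 30 min RT (top 110 uM); beads 20 min RT, light-protected.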
Active calls of the source: *; ? = inconclusive; . = no result shown; [ ] = dose if it differs, or a comment. Sampled rows, rich in hits. Any-hit rate of the full collection: about 10%. Calls follow the shape of the dose curve; as a rule, active = well fitted curve in the direction sought with a large enough effect; inconclusive = small, poorly fitted or top-dose-only effect, or another doubt; inactive = no such curve, though single readings can be large; an effect the other way counts as inactive or inconclusive. Potency is read from the fitted curve at half-maximal effect.

SMILES | GLS inh | G9a block | HP1b chromo inh | JMJD2A Tudor inh | BAZ2B block
O=C(CN1CCN(c2ccc(O)cc2)CC1)Nc1cc(S(=O)(=O)N2CCCC2)ccc1Cl | -0.3% | 8.91µM* | ? | ? | ?
O=C(O)CN1CCc2ccccc2C1 | ? | ? | -22.5% | 28.2µM* | -4.6%
CCc1cccc(CN2CCC(CNC(=O)Nc3ccc(Cl)cc3)CC2)c1 | -0.5% | -12.8% | 26.6% | -19.4% | 50.1µM*
COc1ccc(Cn2nnc3c(=O)[nH]c(C(=O)NCCc4ccc(F)cc4)nc32)cc1OC | 4.6% | -10.5%[59 µM] | 12.2% | 79.4µM* | -1.0%
NC(=O)c1cc[n+](CC2=C(C(=O)[O-])N3C(=O)[C@@H](NC(=O)Cc4cccs4)[C@@H]3SC2)cc1 | -12.2%[20 µM] | 7.94µM* | . | . | .
O=C(NC1(C(F)(F)F)C(=O)Nc2c1c(=O)[nH]c(=O)n2Cc1ccccc1)c1ccc(Cl)cc1 (stereo unspecified) | 15.2% | ? | 27.3% | -11.1% | -0.3%
CN(C)S(=O)(=O)c1ccc(NC(=O)Cc2ccc(S(=O)(=O)N3CCOCC3)s2)cc1 | -2.5% | 56.2µM* | 17.2% | -29.4% | ?
CC(=O)Nc1ccc(NC(=O)C(C)Sc2nc3nc(C)cc(C)n3n2)cc1 (stereo unspecified) | -4.2% | 10.3%[0.501 µM] | 23.0% | -4.8% | 4.1%
CC(C)C(=O)Nc1nnc(COc2ccc(Cl)cc2)s1 | 4.3% | 19.2% | 29.8% | -17.6% | -2.3%
CCN(C(=O)CSc1nc2ccc(OC)cc2[nH]1)c1c(N)n(Cc2ccccc2)c(=O)[nH]c1=O | 4.1% | 19.4%[2.33 µM] | -5.4% | -17.8% | 6.2%
CCCc1nc2nc(C)c(NS(=O)(=O)c3ccc([N+](=O)[O-])cc3)c(=O)n2[nH]1 | 22.9% | 79.4µM* | 52.5% | -4.9% | 5.8%
COc1ccc(/C=C/c2ccncc2)cc1 | 21.5% | 11.4%[0.501 µM] | 39.9% | -5.7% | -37.3%
O=C(C=Cc1ccccc1)c1cc(Br)ccc1O | -8.2% | . | 23.0% | 19.9% | .
O=C1/C(=C\c2cccc(O)c2O)SC(=S)N1Cc1ccccc1 | 23.8% | 4.47µM* | ? | 12.6µM* | 20µM*
O=C1NN(c2ccccc2)C(=O)/C1=C/c1ccc(-c2ccc(C(=O)O)cc2)o1 | 11.2µM* | . | ? | 56.2µM* | 50.1µM*
CN(CC(=O)Nc1ccc(F)cc1)C(=O)CCc1nc2sc3c(c2c(=O)[nH]1)CCCC3 | -8.0% | 56.2µM* | 14.8% | -29.7% | -3.8%
COc1ccc(CC(=O)N/N=C(\C)c2cccnc2)cc1 | 0.2% | . | 52.2% | -2.3% | -7.6%
O=C1NC(=Nc2ccccc2)/C(=C/c2ccco2)S1 | 5.4% | 11.2µM* | 21.9% | -29.4% | 50.1µM*
C=CCN(C(=O)CSc1nc2ccsc2c(=O)n1Cc1ccccn1)c1ccccc1 | 1.5% | 2.8% | ? | -23.0% | -3.8%
COc1ccccc1N1CCN(S(=O)(=O)c2c[nH]c(=O)[nH]c2=O)CC1 | 1.3% | 20µM* | 39.5% | 0.0% | 9.3%
O=C(Nc1cc(Cl)ccc1-n1cncn1)c1ccc(Br)o1 | 5.7% | 56.2µM* | 38.5% | -9.0% | -0.1%
CCN(CC(=O)NCc1cccs1)C(=O)c1cccc(Cl)c1 | 1.1% | . | 17.1% | 2.9% | .
CC(=O)Nc1ccc2nc(SCC(=O)O)sc2c1 | -0.1% | 2.9%[59 µM] | 28.4% | -7.1% | ?
CC(=O)Nc1ccc(S(=O)(=O)Nc2ccc3c(c2)OCCO3)cc1 | 11.5% | ? | 40.6% | -9.1% | -16.7%
COc1ccc(-c2nnc(SCC(=O)Oc3cccc(C)c3C)o2)cc1 | 0.4% | -32.8%[59 µM] | 13.3% | -19.5% | -26.9%
SMILES | GLS inh | G9a block | HP1b chromo inh | JMJD2A Tudor inh | BAZ2B block
C=CCn1c(-c2ccc3ncccc3c2)n[nH]c1=S | -11.4% | 7.94µM* | 7.8% | 7.08µM* | 4.8%
O=C1OC(c2ccccc2)=N/C1=C\C=C\c1ccco1 | 11.7% | . | -17.3% | ? | ?
CN(C)CCCN(C(=O)c1ccc(S(=O)(=O)N2CCc3ccccc32)cc1)c1nc2ccc(Cl)cc2s1 | 7.7% | ? | ? | ? | ?
CN(C)c1ccc(CN(Cc2ccco2)C(=O)COc2ccc(F)cc2)cc1 | 0.5% | 15.8µM* | ? | 44.7µM* | 28.2µM*
O=C1Nc2c(c(=O)[nH]c(=O)n2Cc2ccccc2)C1(NS(=O)(=O)c1ccccc1)C(F)(F)F (stereo unspecified) | -0.4% | 44.7µM* | 27.6% | -3.5% | -1.0%
Nc1nnnn1/N=C/c1cc(Cl)ccc1O | 40.4% | 14.9% | 59.1% | -3.4% | 1.2%
O=C(Nc1ccc(C#Cc2ccccc2)cc1)C1CC1 | 4.0% | -26.1%[12.7 µM] | 14.8% | -18.5% | -4.9%
Cc1cc(OCC(=O)Nc2cc(S(=O)(=O)N3CCOCC3)ccc2N2CCCC2)ccc1C(C)C | 3.1% | ? | 7.4% | ? | -12.2%
CC(Sc1nc(-c2ccccc2)cc(C(F)(F)F)n1)C(=O)Nc1sc2c(c1C#N)CCC2 (stereo unspecified) | 2.5% | 39.8µM* | -22.4% | -23.1% | -18.1%[57.1 µM]
COc1cc(OC)c2ccc(=O)oc2c1C(CC(=O)N1CCCC(C)C1)c1ccc2c(c1)OCO2 (stereo unspecified) | -26.6% | 5.5%[12.7 µM] | -10.1% | ? | 50.1µM*
Cc1ccccc1CS(=O)(=O)c1ncc(Cl)c(C(=O)Nc2ccc(F)cc2)n1 | 8.8% | 22.4µM* | 33.2% | 5.1% | -13.8%
CCCN(CCC)CCNc1c(NC2CCN(C(=O)OCC)CC2)c(=O)c1=O | 37.7% | -15.2% | 87.1% | -6.2% | 8.1%
O=C(NNC(=S)NC(=O)c1ccccc1[N+](=O)[O-])c1ccccc1Cl | 21.3% | ? | 25.4% | 2.6% | 3.3%
COc1ccccc1N(CC(O)CN1CCOCC1)S(=O)(=O)c1ccccc1 (stereo unspecified) | 6.4% | 50.1µM* | -1.5% | -15.2% | -9.3%
c1cc2c(cn1)cnc1cscc12 | -8.0% | 79.4µM* | 32.3% | 10.0% | -0.9%
CN(C)CCCN(C(=O)c1ccc(S(=O)(=O)N2CCc3ccccc3C2)cc1)c1nc2ccc(F)cc2s1 | -5.9% | 39.8µM* | -31.4% | ? | -30.6%
COc1cc(NS(=O)(=O)c2ccc(N/C=C(\C#N)c3nc4ccccc4o3)cc2)nc(OC)n1 | 14.4% | 16.2%[2.33 µM] | -0.6% | ? | ?
CC(=O)NC1Sc2ccccc2N=C1c1ccccc1 (stereo unspecified) | -3.3% | ? | ? | 50.1µM* | -4.1%
